# Assay outcomes as filed in PubChem BioAssay.
# The list is not random: actives were taken first. Their share in the collection is about 7.7%.
# RE007 growth inh = qHTS Assay for Inhibitors of the HIV-1 protein Vpr; S. pombe RE007 Vpr strain, BacTiter-Glo ATP luminescence, 24 h; Potency, µM (top dose mostly 92.2 µM), for the others: top-dose activity change, negative = less growth, actives largely listed as inhibitors; actives 0.21% (n = 360,000); AID 651644, 2012; active = well fitted falling curve with a large enough effect; inconclusive = small, poorly fitted or top-dose-only effect; inactive = no such curve, though single readings can be large or run the other way; note: potency is the fitted concentration of half-maximal effect; nearly all actives have a fitted effect of over 50% in size
#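 Fission yeast strain RE007, carrying one chromosomally integrated HIV-1 vpr copy, was seeded at OD 0.01 in PMG+AL medium with 23 nL pinned compound. After 24 h at 30 °C and 99% humidity, viability was read by BacTiter-Glo luminescence.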
# FMDV inh = High Throughput Screening for Foot and Mouth Disease Virus Antivirals. Potency, µM (highest dose often 57.9 µM), for the others: at the top dose activity change, negative = inhibition, hits mostly inhibitors. FMDV antiviral cell-based qHTS. actives 1.2% (n = 410,000); calls by dose curve; tested in HEK293T cells; note: read-out not given here; potency is the fitted concentration of half-maximal effect; nearly all actives have a fitted effect of over 45% in size
# Sm TGR inh = qHTS Assay for the Inhibitors of Schistosoma Mansoni Peroxiredoxins | AID 485364, 2010 | actives 3% (n = 360,000) | purified TGR, DTNB reduction, TNB absorbance 405 nm | Potency, µM (doses to about 114 µM), for inactives: top-dose activity change, negative = inhibition, actives largely listed as inhibitors | Schistosoma mansoni thioredoxin glutathione reductase (TGR), Q962Y6; note: potency is the fitted concentration of half-maximal effect; nearly all actives have a fitted effect of over 60% in size
#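 TGR 20 nM + NADPH 100 uM (dispensed conc.), cpd preinc 15 min RT; start with NADPH (500 uM addition) then DTNB (15 mM addition). Kinetic TNB absorbance, 405 nm filter. Four-parameter Hill fit across titration.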
# TbPYK inhibitor = qHTS of Trypanosoma Brucei Inhibitors; pyruvate kinase (Trypanosoma brucei), Q57TT1; TbPYK enzyme, Kinase-Glo Plus ATP luminescence, 45 min; Potency, µM (titrated, usually from 76.8 µM), for inactives: top-dose activity, negative = inhibition, most hits filed as inhibitors; actives 0.12% (n = 410,000); note: potency is the fitted concentration of half-maximal effect; nearly all actives have a fitted effect of over 50% in size
#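 Assay buffer: 50 mM TEA pH 7.2, 100 mM KCl, 10 mM MgCl2, 0.05% BSA, 0.01% Tween-20. Pyruvate kinase from T. brucei plus substrate met compound, then ADP (130 uM final). Luminescence was read post 45 min RT.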
# HCMV inh = qHTS Assay for inhibitors of the human cytomegalovirus (HCMV). activity change, negative = inhibition, % at 57.5 µM. HFF cells, HCMV-luciferase reporter, 72 h; hits give low values. actives 4.5% (n = 410,000); in the data active = activity change below about -60%; inconclusive = no clear call, values can overlap the other calls; inactive = above about -39%
#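 Luciferase read-out from HCMV-luciferase-infected HFFs (MOI 1 PFU/cell) 72 h post infection at 37C; compounds added after 16 h cell attachment; activity normalized between buffer-only basal and Salinomycin (10uM) inhibitor controls.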
# FBPA Giardia inh = qHTS Assay for Inhibitors of Fructose-1,6-bisphosphate Aldolase from Giardia Lamblia | A8B2U2 | purified Giardia FBPA | Potency, µM (doses to about 59.6 µM), for inactives: top-dose activity, negative = inhibition, usual class: inhibitors | actives 0.71% (n = 290,000); note: potency is the fitted concentration of half-maximal effect; nearly all actives have a fitted effect of over 55% in size
# Target sequence (A8B2U2 whole entry, looked up): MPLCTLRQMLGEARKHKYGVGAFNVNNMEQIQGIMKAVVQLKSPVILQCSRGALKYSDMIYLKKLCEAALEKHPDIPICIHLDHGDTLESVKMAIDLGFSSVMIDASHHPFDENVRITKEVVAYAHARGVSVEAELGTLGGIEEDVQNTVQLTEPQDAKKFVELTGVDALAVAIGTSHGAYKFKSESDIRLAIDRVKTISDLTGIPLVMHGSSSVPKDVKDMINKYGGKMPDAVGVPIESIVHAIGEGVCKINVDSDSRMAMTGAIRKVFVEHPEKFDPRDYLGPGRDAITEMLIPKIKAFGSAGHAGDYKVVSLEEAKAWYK
#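 40 nM FBPA preincubated 10 min at RT with compound (up to 57.5 uM final), then substrate plus GAPDH/TPI/NAD/arsenate coupling and diaphorase/resazurin added. Fluorescence read after 20 min at RT, 525/598 nm.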
# * = called active by the depositor; ? = inconclusive; / = no result given; ! = not active in a repeat; [ ] = remark or other dose. Unless noted, calls come from the whole dose curve; as a rule, active = well fitted curve in the direction sought with a large enough effect; inconclusive = small, poorly fitted or top-dose-only effect, or another doubt; inactive = no such curve, though single readings can be large; an effect the other way counts as inactive or inconclusive. % is set by controls: 0 for no effect and ±100 for the full control effect.
SMILES,RE007 growth inh,FMDV inh,Sm TGR inh,TbPYK inhibitor,HCMV inh,FBPA Giardia inh
Cc1c(C)c2ccc(OCC(=O)NC(Cc3ccc(Cl)cc3)C(=O)O)cc2oc1=O (stereo not given),2%,-10%,-2%,-6%,-37,23%
CCOC(=O)CNC(=O)c1cc(C)oc1C,/,/,35µM*,/,/,-11%
C/C(=N\Nc1nc2ccccc2[nH]1)c1ccccn1,/,/,-10%,/,-98*,-22%
Cc1nc(NCc2ccccc2)c2nc(-c3ccccc3)n(CCN3CCCCC3)c2n1,/,/,/,/,/,7%
CC1(C)N(O)C(c2ccc(C(=O)O)cc2)=[N+]([O-])C1(C)C,/,-25%,/,/,/,40µM*
CCOc1ccc(C(C)=O)cc1CN1C(=O)NC2(CCCCCC2)C1=O,9%,3%,2%,1%,-4,10%
CC(C)c1ccc(Nc2cc3[nH]c(-c4cccc(F)c4)cc3cn2)cc1,/,/,/,/,-5,/
CCSc1nnc(NC(=O)CSc2sc3c(O)cc(=O)[nH]c3c2C#N)s1,2%,10%,-26%,-27%,-5,?
O=c1oc2ccccc2c(O)c1CN1CCCCC1,7%[3.69 µM],2%,-18%,/,-23,2%
CC1(C)Cc2[nH]c(=S)c(C#N)cc2CO1,12%,22%,32µM*,?,21,-26%
C=C(C)C(=O)/C=C/c1ccc(Br)cc1,/,/,/,/,/,0%
COc1ccc(CC(=O)Nc2sc3c(c2C(=O)Nc2c(C)cccc2C)CCCCC3)cc1,/,-21%,4%,-1%,-70*,/
Cc1cccc(C(=O)NC2CCN(C(=O)NCc3ccccc3)CC2)c1,-2%,-2%,11µM*,-18%,-5,-3%
COc1ccc(/C=C\c2onc(C)c2S(=O)(=O)N2CCC(C(=O)Nc3ccc(F)cc3F)CC2)cc1,/,-20%,-1%,2%,37,/
CCCc1cc(=O)n2c(C(=O)Nc3ccc(OCC)cc3)c(C(=O)Nc3ccc(C)cc3)sc2n1,/,-18%,8%,-7%,-84*,/
C[N+](C)(C)CCOP(=O)(O)OP(=O)([O-])OCC1OC(n2ccc(N)nc2=O)[C@H](O)[C@@H]1O (stereo not given in full),/,/,/,1%,/,/
Cc1ccc(S(=O)(=O)n2nc(-c3ccco3)nc2N)cc1,9%,4%,?,2%,-67*,-3%
COCc1ccc(CN2Cc3cc(Cl)ccc3OC(C)C2)o1 (stereo not given),/,-7%,/,/,/,/
O=c1[nH]c2ccccc2n1C1CCN(C(c2cccc3ccccc23)c2nnnn2-c2ccc3c(c2)OCCO3)CC1 (stereo not given),5%,?,/,-17%,-76*,/
O=C(Nc1ccc(OC(=O)N2CCCC2)cc1)N1CCOCC1,-4%,0%,0%,4%,10,-5%
Cc1nc(NC(=O)COC(=O)/C=C/c2ccco2)c(Cl)cc1Cl,14%,4%,8.9µM*,-6%,-15,/
CC(=O)OCC1OC(c2ccc(C(C)=O)cc2)C=CC1OC(C)=O (stereo not given),/,/,/,/,/,4%[12.9 µM]
CCOC(=O)C1CCN(Cc2c(O)c3ccccc3oc2=O)CC1,12%,16%,-35%,1%,-22,10%
COc1ccc(C)cc1NS(=O)(=O)c1ccc2c(c1)NC(=O)C(C)S2 (stereo not given),-7%,27%,-2%,2%,-77*,-23%
COc1ccc(Cl)cc1NC(=O)Cn1ncc2c3ccccc3n(Cc3ccccc3)c2c1=O,/,5%,-9%,2%,-68*,/
SMILES,RE007 growth inh,FMDV inh,Sm TGR inh,TbPYK inhibitor,HCMV inh,FBPA Giardia inh
CCOc1ccc(/C=C/C(=O)c2cc(Br)ccc(=O)c2O)cc1,-30%,?,28µM*,1%,2,?
c1ccc(-c2cc3c(Nc4cccnc4)nccc3[nH]2)cc1,/,/,/,/,11,/
Cc1oc(-c2ccccc2F)nc1CSCC(=O)NCc1ccccc1,/,-17%,0%,7%,-15,/
NCC1O[C@@H](OC2C(N)CC(N)C(O)C2O[C@@H]2OC(CO)C(O)C2O)C(N)C(O)C1O (stereo not given in full),/,?,/,/,/,2%
Cc1ccc(CNC(=O)c2oc3ccc(S(=O)(=O)N4CCC(C)CC4)cc3c2C)cc1,/,?,0%,1%,-21,/
COc1ccc(C2CC(=O)C(CS(=O)(=O)c3ccccc3)C(=O)C2)cc1 (stereo not given),0%,-19%,1µM*,0%,?,?
COc1ccc(S(=O)(=O)NCC(c2ccco2)S(=O)(=O)c2ccc(C)cc2)cc1C (stereo not given),/,69%,0.79µM*,2%,-14,/
COc1cc(CN2CCN(Cc3ccc(SC)cc3)CC2)cc(OC)c1O,-28%,?,10µM*,-4%,9,?
COC(=O)CCCCCN1C(=O)NC(CC2CC2)C(C(=O)OCc2ccccc2)=C1C (stereo not given),/,/,/,/,/,-1%
COc1ccc(-n2c(C)cc(C(=O)COC(=O)c3ccc(O)cc3O)c2C)cc1,0%,-24%,-14%,3%,-81*,/
Cc1ccsc1-c1n[nH]c(=S)n1C1CCCCC1,2%,-24%,-2%,3.2µM*,25,-7%
CCN(CC(=O)Nc1cc(Cl)ccc1C)C(=O)COc1ccccc1F,-3%,-14%,-10%,2%,-15,-5%
CCCCCc1c(-c2ccccc2)ncn1CCc1ccccc1OC,?,-7%,/,4%,?,/
Cc1cc(C)c(NC(=O)Cn2nnc(C(=O)NCc3cccs3)c2N)c(C)c1,19%,40µM*!,8%,-4%,7,0%
Cc1ccc(CNC(=O)C2CCN(c3nc4ccccc4n(C)c3=O)CC2)cc1,/,-10%,-9%,1%,-2,/
CCOC(=O)Nc1sc(NS(=O)(=O)c2ccccc2)nc1C,18%,53%,50µM*,-8%,-8,-14%
Cc1ccc(NC2(c3ccccc3)C(=O)c3ccccc3C2=O)cc1F,/,-24%,6%,-3%,17,/
